# Measurements as given in PubChem BioAssay.
# Calls of active or inactive are those of the source.
# Columns and labels:
# [1] = test system: Wnt5a (protein binding on small-molecule microarray); experiment: small molecules binding Wnt5a protein – biophysical, small-molecule microarray, 635/667 nm fluorescence, primary screen (AID 1142); conditions: 635 nm fluorescence, higher = more signal;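 further: fluorescence read at 667 nm with signal to noise per printed feature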
# [2] = ATP-based viability of Huh7 replicon cells – cell-based, CellTiter-Glo luminescence, basal, 48 h, cytotoxicity control for HCV replication inhibitor project, primary screen (AID 1143); conditions: higher = more signal, called active from +8 up or from −8 down;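 further: Huh7 hepatoma cells carrying a hepatitis C replication reporter with no stimulus; test concentration not given here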
# [3] = basal CRE-LacZ reporter activity in PC12 – cell-based, unstimulated, primary screen (AID 1145); conditions: no forskolin, luminescence, 4.5 h, higher = more signal, called active from +8 up or from −8 down
# [4] = forskolin-driven CRE-LacZ activity in PC12 – cell-based, CRE-LacZ reporter, forskolin-stimulated, primary screen (AID 1146); conditions: luminescence, 4.5 h, higher = more signal, called active from +8 up or from −8 down;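 further: PC12 cells with 6xCRE LacZ reporter stimulated by forskolin 10 µM; beta-galactosidase reporter signal reflecting CREB driven transcription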
# [5] = target: Streptavidin (Streptomyces avidinii) (UniProt P22629); experiment: compounds binding control protein streptavidin – biophysical, small-molecule microarray, 635/667 nm fluorescence, artefact control for SMM compound annotation, primary screen (AID 1147); conditions: higher = more signal;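 further: signal reflects streptavidin binding to arrayed compounds as a control protein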
# [6] = probe aInhba binding on compound microarray – biochemical, small-molecule microarray, 635/667 nm fluorescence, primary screen (AID 1148); conditions: higher = more signal;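 further: score merges 667nm spot fluorescence with signal-to-noise for antibody binding to printed compounds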
# Torsin-1A (Homo sapiens) [7] = target: Torsin-1A (Homo sapiens) (UniProt O14656); experiment: TOR1A wild-type binding on microarray – cell lysate, small-molecule microarray, lysate, 635/667 nm, primary screen (AID 1149); conditions: COS7 hTOR1A-WT lysate, 635 nm fluorescence, higher = more signal
# Torsin-1A (Homo sapiens) [8] = target: Torsin-1A (Homo sapiens) (UniProt O14656); experiment: torsin A mutant lysate binding on microarrays – cell lysate, small-molecule microarray, COS7 lysate, 635/667 nm fluorescence, primary screen (AID 1150); conditions: COS7 hTOR1A mutant lysate, 635 nm fluorescence, higher = more signal;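 further: score pools 667 nm emission and signal to noise measuring lysate protein binding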
# [9] = test system: Sonic hedgehog protein (Shh); experiment: Sonic hedgehog microarray binding compounds – biochemical, small-molecule microarray, 635/667 nm fluorescence, primary screen (AID 1151); conditions: 635 nm fluorescence, higher = more signal;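 further: Shh protein binding to compounds spotted on small-molecule microarray slides; score combines spot fluorescence intensity with signal-to-noise across triplicate slides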
# [10] = optical density shifts of acrAB sulA E. coli – strain DRC41, OD650, 48 h, E. coli filamentation inducer project, primary screen (AID 1152); conditions: higher = more signal, called active from +8 up or from −8 down;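 further: E. coli MC1000 strain DRC41 lacking acrAB efflux pump and sulA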
# [11] = probe aLefty1 binding on compound microarray – biochemical, small-molecule microarray, 635/667 nm fluorescence, primary screen (AID 1153); conditions: higher = more signal;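 further: score merges spot fluorescence with signal-to-noise ratio from the scanned slide images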
# [12] = plasmodial surface anion channel blockers, osmotic lysis – cell-based, P. falciparum Indochina, OD700, 1 h, primary screen (AID 1154); conditions: P. falciparum Indochina infected RBC osmotic lysis, higher = more signal, called active from +8 up or from −8 down
# [13] = plasmodial surface anion channel blockers, osmotic lysis – cell-based, P. falciparum Indochina, OD700, 2 h, primary screen (AID 1155);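 further: lysis reports solute entry through the parasite surface anion channel PSAC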; conditions: P. falciparum Indochina infected erythrocytes, higher = more signal, called active from +8 up or from −8 down
# [14] = changes in parasitized red cell lysis, either direction – P. falciparum Indochina, OD700, 3 h, PSAC antagonist project, primary screen (AID 1156); conditions: P. falciparum-infected erythrocytes, osmotic lysis, higher = more signal, called active from +8 up or from −8 down
# [15] = plasmodial surface anion channel blockers, osmotic lysis – cell-based, P. falciparum Indochina, OD700, 18 h, primary screen (AID 1157); conditions: P. falciparum Indochina infected erythrocytes, osmotic lysis OD700, 18 h; higher = more signal, called active from +8 up or from −8 down
# [16] = S6 kinase pathway phospho-S6 level changes – cell-based, A549, cytoblot, luminescence, serum-stimulated, primary screen (AID 1158); conditions: 5 h, higher = more signal;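 further: serum-stimulated A549 lung adenocarcinoma cells; signal is phosphorylated S6 detected by cytoblot immunostaining with HRP secondary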
# [17] = target: NADPH oxidase 2 (Homo sapiens) (UniProt P04839); experiment: compounds shifting NOX2 Amplex Red fluorescence – cell-based, HEK293-NOX2, PMA-stimulated, NOX inhibitor project, primary screen (AID 1159); conditions: 45 min, higher = more signal, called active from +8 up or from −8 down; further: test concentration not given here
# [18] = target: NADPH oxidase 4 (Homo sapiens) (UniProt Q9NPH5); experiment: compounds shifting NOX4 Amplex Red fluorescence – cell-based, HEK293-NOX4, tetracycline-induced, NOX inhibitor project, primary screen (AID 1160); conditions: HEK293-NOX4, Amplex Red H2O2 fluorescence, 45 min; higher = more signal, called active from +8 up or from −8 down
# [19] = target: NADPH oxidase 5 (Homo sapiens) (UniProt Q96PH1); experiment: compounds shifting NOX5 Amplex Red fluorescence – cell-based, HEK293-NOX5, NOX inhibitor project, primary screen (AID 1161); conditions: HEK293-NOX5, ionomycin, 45 min, higher = more signal
# Chain of NADPH oxidase 5 (Homo sapiens) (Q96PH1 whole entry, looked up): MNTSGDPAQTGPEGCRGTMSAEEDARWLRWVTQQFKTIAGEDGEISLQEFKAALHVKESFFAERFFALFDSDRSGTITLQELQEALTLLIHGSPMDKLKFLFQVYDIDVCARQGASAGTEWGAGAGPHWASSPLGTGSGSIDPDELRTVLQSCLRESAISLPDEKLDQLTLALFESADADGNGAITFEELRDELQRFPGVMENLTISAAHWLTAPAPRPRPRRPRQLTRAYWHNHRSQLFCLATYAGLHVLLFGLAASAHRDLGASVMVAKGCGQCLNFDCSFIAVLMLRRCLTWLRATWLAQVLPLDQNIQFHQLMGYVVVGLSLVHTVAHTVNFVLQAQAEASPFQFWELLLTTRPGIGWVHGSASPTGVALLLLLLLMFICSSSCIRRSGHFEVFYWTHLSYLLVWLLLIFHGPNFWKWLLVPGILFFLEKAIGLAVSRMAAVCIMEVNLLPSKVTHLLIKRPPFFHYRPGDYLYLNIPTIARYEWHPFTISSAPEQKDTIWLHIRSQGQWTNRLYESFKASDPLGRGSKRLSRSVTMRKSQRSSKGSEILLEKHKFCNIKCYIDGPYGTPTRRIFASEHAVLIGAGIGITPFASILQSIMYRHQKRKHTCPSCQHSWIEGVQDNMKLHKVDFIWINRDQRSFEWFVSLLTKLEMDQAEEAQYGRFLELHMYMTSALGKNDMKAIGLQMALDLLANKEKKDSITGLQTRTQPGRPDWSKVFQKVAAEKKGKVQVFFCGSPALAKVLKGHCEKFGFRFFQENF
# Chain of NADPH oxidase 4 (Homo sapiens) (Q9NPH5 whole entry, looked up): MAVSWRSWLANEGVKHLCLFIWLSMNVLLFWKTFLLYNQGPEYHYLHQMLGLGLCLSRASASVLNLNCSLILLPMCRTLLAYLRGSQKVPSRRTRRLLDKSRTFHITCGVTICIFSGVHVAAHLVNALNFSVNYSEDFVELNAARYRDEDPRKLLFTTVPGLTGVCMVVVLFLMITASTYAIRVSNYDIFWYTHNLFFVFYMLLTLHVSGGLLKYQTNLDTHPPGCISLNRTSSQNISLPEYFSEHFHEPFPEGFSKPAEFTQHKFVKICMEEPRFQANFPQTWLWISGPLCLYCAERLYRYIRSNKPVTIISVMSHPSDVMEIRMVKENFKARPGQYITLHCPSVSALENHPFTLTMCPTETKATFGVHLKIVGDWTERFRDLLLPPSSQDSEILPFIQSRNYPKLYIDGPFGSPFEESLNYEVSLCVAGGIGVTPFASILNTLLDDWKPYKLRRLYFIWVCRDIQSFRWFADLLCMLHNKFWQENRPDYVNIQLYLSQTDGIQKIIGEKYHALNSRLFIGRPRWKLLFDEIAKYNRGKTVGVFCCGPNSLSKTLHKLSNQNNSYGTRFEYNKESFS
# Chain of Streptavidin (Streptomyces avidinii) (P22629 whole entry, looked up): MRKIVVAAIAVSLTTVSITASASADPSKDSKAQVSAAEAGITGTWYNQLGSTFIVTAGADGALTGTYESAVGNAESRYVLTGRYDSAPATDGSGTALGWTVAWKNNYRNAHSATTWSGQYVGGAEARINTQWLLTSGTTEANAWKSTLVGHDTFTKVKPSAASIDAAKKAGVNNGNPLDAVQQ
# Chain of NADPH oxidase 2 (Homo sapiens) (P04839 whole entry, looked up): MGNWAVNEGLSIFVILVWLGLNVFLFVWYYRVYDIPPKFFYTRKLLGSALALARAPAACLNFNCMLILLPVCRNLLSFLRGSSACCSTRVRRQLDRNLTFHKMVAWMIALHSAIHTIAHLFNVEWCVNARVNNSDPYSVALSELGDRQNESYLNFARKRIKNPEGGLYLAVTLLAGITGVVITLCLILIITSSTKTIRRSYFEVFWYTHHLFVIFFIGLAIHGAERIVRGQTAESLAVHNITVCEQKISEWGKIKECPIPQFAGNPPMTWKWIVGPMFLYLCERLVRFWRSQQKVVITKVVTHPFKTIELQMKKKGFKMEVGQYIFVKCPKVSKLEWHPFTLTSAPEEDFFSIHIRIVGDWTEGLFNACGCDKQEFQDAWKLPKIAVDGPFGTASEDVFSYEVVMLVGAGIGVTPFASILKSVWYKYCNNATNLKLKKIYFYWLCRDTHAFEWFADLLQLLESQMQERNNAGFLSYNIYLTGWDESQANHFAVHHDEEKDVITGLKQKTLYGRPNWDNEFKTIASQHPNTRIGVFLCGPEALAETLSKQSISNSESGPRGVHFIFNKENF
# Chain of Torsin-1A (Homo sapiens) (O14656 whole entry, looked up): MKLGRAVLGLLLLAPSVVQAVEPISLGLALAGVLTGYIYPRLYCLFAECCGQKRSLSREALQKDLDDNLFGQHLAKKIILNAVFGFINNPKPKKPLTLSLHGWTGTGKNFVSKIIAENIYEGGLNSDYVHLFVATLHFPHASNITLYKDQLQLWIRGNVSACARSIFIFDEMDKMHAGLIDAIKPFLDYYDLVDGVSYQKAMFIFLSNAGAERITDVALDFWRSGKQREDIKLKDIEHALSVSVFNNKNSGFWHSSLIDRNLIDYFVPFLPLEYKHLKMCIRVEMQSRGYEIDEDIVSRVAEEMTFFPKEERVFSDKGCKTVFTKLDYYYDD
SMILES,composite z-score [1],z-score [2],z-score [3],z-score [4],composite z-score [5],composite z-score [6],composite z-score (Torsin-1A (Homo sapiens) [7]),composite z-score (Torsin-1A (Homo sapiens) [8]),composite z-score [9],z-score [10],composite z-score [11],z-score [12],z-score [13],z-score [14],z-score [15],z-score [16],z-score [17],z-score [18],z-score [19]
COCCOC(=O)N1C(=O)[C@@]2(c3cc(C#CCCO)ccc31)[C@H](C(=O)N1CCCCCCC1)[C@H]1C(=O)O[C@H](c3ccccc3)[C@H](c3ccccc3)N1[C@@H]2c1ccc(O)cc1,0.138,-4.07 (inactive),-0.815 (inactive),-1.28 (inactive),1,0.74,0.678,0.922,1.06,3.86 (inactive),1.6,1.06 (inactive),-0.755 (inactive),-0.0793 (inactive),-1.32 (inactive),5.3,1.7 (inactive),0.807 (inactive),1.67
CCOC(=O)C[C@H]1[C@H](OC(=O)c2cc3ccccc3oc2=O)[C@@H](NC(=O)c2ccc3ccccc3c2)c2cc(OCCCO)ccc2N1C(=O)c1ccc2ccccc2n1,0.338,-0.574 (inactive),9.89 (active),-2.03 (inactive),0.895,0.0497,0.419,0.268,0.43,2.1 (inactive),0.19,11.1 (active),1.42 (inactive),0.865 (inactive),0.868 (inactive),0.63,0.985 (inactive),0.873 (inactive),2.17
C=CC[C@]1(C(=O)NCC(O)CO)N=C(c2ccc(OCCCO)cc2)O[C@H]1c1ccccc1 (some centres not stated),0.621,-0.371 (inactive),1.37 (inactive),-0.804 (inactive),0.0012,-0.146,2.71,3.09,-0.559,1.46 (inactive),-0.179,6.95 (inactive),0.741 (inactive),1.55 (inactive),0.618 (inactive),0.672,1.22 (inactive),0.542 (inactive),0.195
COc1ccc([Si](C)(C)[C@H]2[C@H](CCO)O[C@@]3(C(=O)N(Cc4ccc(N5CCCCC5=O)cc4)c4ccccc43)[C@@H]2C)cc1,-0.0939,-3.56 (inactive),1.98 (inactive),-2.57 (inactive),-0.0077,-0.128,0.446,0.62,1.58,0.178 (inactive),0.0361,29.4 (active),25.6 (active),-0.512 (inactive),2.98 (inactive),1.26,1.11 (inactive),0.347 (inactive),1.5
C=CCC1=C[C@H]2[C@H]([C@@H]3C=C[C@]2(CC=C)C(=O)[C@]32CO2)[C@@]2(CO2)C1=O,0.123,-3.26 (inactive),2.21 (inactive),1.62 (inactive),0.843,-0.0021,0.919,-0.0031,2.11,2.45 (inactive),0.736,0.348 (inactive),-0.877 (inactive),1.16 (inactive),-1.87 (inactive),0.76,-0.0349 (inactive),0.0495 (inactive),-0.972
C=CCOC(=O)[C@@H]1[C@H]2C(=O)O[C@H](c3ccccc3)[C@H](c3ccccc3)N2[C@H](c2ccc(OCCOC(=O)[C@H]3C[C@H]4C(=O)N5CCC[C@H]5C(=O)N4[C@H]3c3ccc(O)cc3)cc2)[C@@]12C(=O)Nc1ccccc12,1.32,-3.23 (inactive),-0.402 (inactive),-1.32 (inactive),0.239,1.03,0.885,0.283,1.68,2.34 (inactive),0.244,3.21 (inactive),0.288 (inactive),-2.79 (inactive),-1.39 (inactive),0.557,1.56 (inactive),0.0128 (inactive),2.16
CC(C)(C)OC(=O)CC[C@@]1(C(=O)NCc2ccccc2)N=C(c2ccc(OCCCO)cc2)O[C@@H]1c1ccccc1,0.337,-4.58 (inactive),0.573 (inactive),-2.42 (inactive),1.41,0.346,0.461,1.04,-0.282,1.9 (inactive),0.736,23.9 (active),11.3 (active),1.61 (inactive),1.7 (inactive),3.43,-1.25 (inactive),0.596 (inactive),-0.58
NC(=O)NCC#Cc1ccc2c(c1)[C@]1(C(=O)N2)[C@H](C(=O)N2CCCCCCC2)[C@H]2C(=O)O[C@H](c3ccccc3)[C@H](c3ccccc3)N2[C@@H]1c1ccccc1OCCO,1.58,-0.481 (inactive),-0.348 (inactive),-1.18 (inactive),3.38,2.01,1.73,1.53,0.81,1.43 (inactive),2.79,0.833 (inactive),0.483 (inactive),1.8 (inactive),0.148 (inactive),0.421,2 (inactive),1.36 (inactive),0.881
CO[C@H]1COC(=O)CC=C[C@H](C)[C@@H](OC)COC(=O)CC=C[C@@H]1C,0.27,-0.909 (inactive),0.786 (inactive),-0.0885 (inactive),-0.538,-0.227,2.03,0.621,1.32,1.32 (inactive),0.0962,1.35 (inactive),0.636 (inactive),0.357 (inactive),0.254 (inactive),1.26,0.59 (inactive),1.19 (inactive),0.435
Cc1ccc(N2C(=O)c3ccccc3[C@@H](C(=O)NCc3ccccc3)[C@@H]2c2ccc(CO)cc2)nc1,0.0687,-1.54 (inactive),-0.0888 (inactive),-1.02 (inactive),-0.524,0.0028,0.628,0.276,0.311,1.85 (inactive),0.26,2.1 (inactive),-0.349 (inactive),-0.199 (inactive),-0.509 (inactive),-1.72,-0.109 (inactive),1.03 (inactive),0.298
C=CC[C@]1(C(=O)OC)N=C(c2ccc(OCCCO)cc2)O[C@H]1c1ccccc1CN=[N+]=[N-],0.832,-3.72 (inactive),5.1 (inactive),-0.911 (inactive),-1.12,0.0232,0.101,-0.0021,0.0034,0.919 (inactive),0.419,21.2 (active),4.18 (inactive),1.7 (inactive),0.786 (inactive),0.363,-3.18 (inactive),-0.411 (inactive),-2.23
C=CCC(OC(C)=O)[C@@H]1[C@@H](N(Cc2cc3ccccc3o2)C(=O)Cc2ccc(F)cc2)c2cc(OCCCO)ccc2N1C(=O)c1ccc(-c2ccccc2)cc1 (some centres not stated),-0.125,0.15 (inactive),0.787 (inactive),-0.775 (inactive),-0.117,-0.0313,-0.583,-0.159,0.0351,1.66 (inactive),0.0091,-0.171 (inactive),0.229 (inactive),-0.454 (inactive),0.0413 (inactive),0.437,0.578 (inactive),0.684 (inactive),0.314
CO[C@@H]1COC(=O)[C@H](C)NC(=O)CC=C[C@@H](C)[C@H](OC)COC(=O)[C@H](C)NC(=O)CC=C[C@H]1C,0.151,-0.164 (inactive),-0.205 (inactive),-0.759 (inactive),1.17,0.0659,0.678,-0.0045,0.622,1.02 (inactive),-0.0984,0.174 (inactive),0.551 (inactive),0.0076 (inactive),0.108 (inactive),0.298,0.319 (inactive),0.114 (inactive),0.976
CCCC[C@H]1OB(O)C[C@H]2C1=C(COC)C[C@H]1C(=O)N(Cc3ccccc3)C(=O)[C@H]12,0.192,-0.273 (inactive),0.307 (inactive),-1.76 (inactive),-0.098,0.124,-0.0377,0.37,0.329,2.78 (inactive),-0.0969,1.14 (inactive),-1.1 (inactive),0.223 (inactive),-2 (inactive),0.932,0.034 (inactive),0.811 (inactive),1.37
CN1CCC(CCCO)=CC1C1CC1 (configuration not stated),0.0651,-3.2 (inactive),-0.131 (inactive),-1.36 (inactive),-0.0672,-0.202,0.759,0.0677,1.23,1.08 (inactive),-0.0984,-0.369 (inactive),-1.58 (inactive),-1.01 (inactive),-1.9 (inactive),0.591,0.575 (inactive),-0.0075 (inactive),0.0296
CCCCO[C@H]1C[C@H]2C(Br)=C[C@@]1(CO)C(=O)[C@]21CO1,-0.112,-0.483 (inactive),0.577 (inactive),-0.67 (inactive),-0.0819,0.0714,0.0005,0.281,0.536,2.71 (inactive),-0.198,-0.789 (inactive),-1 (inactive),-0.269 (inactive),-2.44 (inactive),1.69,-0.446 (inactive),0.493 (inactive),0.178
COc1cc2c(cc1OC)CN(C(=O)[C@@H]1[C@H]3C(=O)O[C@H](c4ccccc4)[C@H](c4ccccc4)N3[C@H](c3ccccc3OCCO)[C@@]13C(=O)Nc1ccccc13)CC2,0.406,-2.96 (inactive),0.769 (inactive),-1.31 (inactive),0.0797,0.387,0.497,0.701,0.554,1.47 (inactive),0.551,8.6 (active),3.56 (inactive),-0.0442 (inactive),2.22 (inactive),0.206,1.67 (inactive),1.02 (inactive),0.901
O=C(CS)NCCCCCNC(=O)[C@H]1C[C@H]2C(=O)N[C@@H](Cc3ccccc3)C(=O)N2[C@H]1c1ccc(O)cc1,0.252,-0.164 (inactive),-0.809 (inactive),-0.819 (inactive),0.0842,0.0018,1.04,0.746,2.09,0.956 (inactive),0.0371,6.87 (inactive),-0.29 (inactive),-1.1 (inactive),-1.95 (inactive),0.263,0.99 (inactive),-0.205 (inactive),0.0913
